In the library only some 4.7% were active in any assay of this set; here they are far more common.
D1 ag – human D1 receptor agonism. P21728. HEK293 T-REx D1 cells, calcium flux, agonist mode. activation, % at 2 µM. 360,000 compounds, 1% hits. AID 504660
Target sequence (P21728 whole entry, looked up): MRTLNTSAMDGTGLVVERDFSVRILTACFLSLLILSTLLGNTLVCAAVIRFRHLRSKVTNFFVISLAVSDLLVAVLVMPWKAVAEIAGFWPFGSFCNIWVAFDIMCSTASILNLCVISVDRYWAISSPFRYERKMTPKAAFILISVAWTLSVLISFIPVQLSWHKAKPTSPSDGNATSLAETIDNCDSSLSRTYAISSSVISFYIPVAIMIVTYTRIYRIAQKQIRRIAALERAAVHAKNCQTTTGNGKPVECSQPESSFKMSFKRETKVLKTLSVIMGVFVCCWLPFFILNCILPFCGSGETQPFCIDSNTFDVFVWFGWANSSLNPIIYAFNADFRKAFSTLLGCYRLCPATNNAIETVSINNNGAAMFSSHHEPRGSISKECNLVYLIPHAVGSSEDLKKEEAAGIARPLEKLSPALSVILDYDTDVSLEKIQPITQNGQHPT
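Inducible HEK293 T-REx D1 cells, force-coupled to calcium signalling, were plated at 4000 cells/well with tetracycline and held overnight at 30 C. After no-wash calcium dye loading, compound-evoked calcium rise over 180 s flagged agonists.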
TRHR PAM – allosteric enhancers of human TRH receptor | P34981 | TRHR cells, fluo-8 calcium fluorescence, EC20 TRH enhancement | enhancement, % at 2 µM | 360,000 compounds, 0.66% hits; in the data active = enhancement above about 30%
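Enhancer read-out: after compound pinning and an initial kinetic agonist-mode read, an EC20 of TRH (10 nM final) was injected and fluo-8 calcium signal (Ex 480/Em 530) followed at 1 s/cycle for 100 cycles in TRHR-expressing cells.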
TRHR agonist – TRH receptor (human) agonism. 360,000 compounds, 0.18% hits. activation, % at 2 µM. TRHR cells, calcium flux fluo-8, FDSS agonist mode. P34981
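Read-out: compound-evoked intracellular calcium rise in TRHR cells, fluo-8 dye, kinetic FDSS fluorescence at 1 s/cycle following a 10-cycle baseline. Cells cultured overnight before dye loading (30 min–1.5 h, RT).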
D1 potentiator – potentiators of human D1 dopamine receptor; HEK293 TREx D1 cells, calcium flux, dopamine EC20 potentiation; potentiation, % at 10 µM; 360,000 compounds, 0.036% hits; AID 504651; in the data active = potentiation above about 30%
D1 antagonist – blocks dopamine activation of the human D1 receptor; 360,000 compounds, 3.2% hits; activity change, negative = inhibition, % at 10 µM; HEK293 TREx D1 cells, calcium flux, dopamine EC80; stronger effect = lower value; in the data active = activity change below about -30%
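Inducible Hek293 Trex D1 cells (tetracycline, overnight, 30 C). Calcium dye 30–90 min RT. Antagonist mode: EC80 dopamine added after 180 s compound read.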
A number is an active result; - = inactive; . = not tested or not shown; ! = not confirmed by another sample. Rule as the data show it, unless noted: active = activation above about 30%; inactive = the rest.

SMILES	D1 ag	TRHR PAM	TRHR agonist	D1 potentiator	D1 antagonist
COc1cccc(C(c2sc3ncnn3c2O)N2CCN(C(=O)c3ccco3)CC2)c1 (stereo unspecified)	-	37	-	-	-
Cc1ccc(OCC(=O)Nc2sc3c(c2C(N)=O)CCCC3)c(C(C)(C)C)c1	-	-	-	-	-39
Cc1ccsc1C(=O)NNC(=O)Nc1ccc(Cl)c(Cl)c1	-	39.1	-	-	-
COc1ccc(-c2[nH]c3ccccc3c2SCCNC(=O)c2cc(OC)c(OC)c(OC)c2)cc1	-	-	-	-	-
O=C(NC1CCCCCC1)C(=O)NC1CCCC1	-	-	-	-	-33.1
COc1ccc(OC)c(CN2CCCCCC2)c1	-	-	-	-	-
CC(C)N(C(=O)CSc1nc2ccc(Cl)cc2[nH]1)c1ccccc1	-	-	-	-	-43.9
Cc1ccc(/C=c2/sc3nnc(-c4ccccc4Cl)n3c2=O)o1	-	-	-	-	-
Cc1noc(C)c1CN(C(=S)NC1CC2CCC1C2)c1ccccc1 (stereo unspecified)	-	-	-	-	-
Cc1ccc(-c2csc(NC(=O)CSc3nc4ccccc4o3)n2)cc1	-	-	-	-	-35.1
CCOC(=O)C1=NOC2C(=O)N(c3ccc(Cl)cc3Cl)C(=O)C12 (stereo unspecified)	-	-	-	-	-
COC(=O)c1cc2c(=O)c3ccccc3oc2nc1C	-	-	-	-	-
CCOC(=O)c1nn(-c2ccccc2)c(=O)cc1OCC(=O)Nc1ccccc1OCC	-	-	-	-	-
O=C1SCCC1NS(=O)(=O)c1ccc([N+](=O)[O-])cc1 (stereo unspecified)	-	-	-	-	-
CCC(C)(C)NC(=O)C(c1ccncc1)N(Cc1cccs1)C(=O)Cn1nnc2ccccc21 (stereo unspecified)	-	-	-	-	-
CCOC(=O)CN=C1CC(C)(C)CC2=C1Sc1ncnc(N(C)C)c1N2	-	-	-	-	-42.1
CCOC(=O)C1=C(C)NC(C)=C(C(=O)OCC)C1c1ccc(O)cc1	-	-	-	-	-36
O=C(c1cc(F)ccc1F)C1CCCN(C(=O)CSc2ccccn2)C1 (stereo unspecified)	-	-	-	-	-39.9
COc1cccc(Cn2ncc3c4sc(C)cc4n(C)c3c2=O)c1	-	-	-	-	-
CN(C)C(=S)Nc1ccc(Cc2ccncc2)cc1	-	-	-	-	-
COc1cc(=O)[nH]c(SC(C)C(=O)Nc2cc(C)on2)n1 (stereo unspecified)	-	-	-	-	-
CCCC(=O)Nc1nnc(SCc2cc(=O)c3ccc(C)cc3[nH]2)s1	-	-	-	-	-
O=C(Nc1ccc(Cl)cc1)Nc1ccccc1NS(=O)(=O)c1cccs1	-	-	-	-	-33.0
Cc1nc2ccccn2c1C(=O)N/N=C/c1cc(C)n(-c2ccc(Br)cc2)c1C	-	-	-	-	-47.4
COC(=O)C(C)Sc1snnc1-c1ccccc1 (stereo unspecified)	-	-	-	-	-
SMILES	D1 ag	TRHR PAM	TRHR agonist	D1 potentiator	D1 antagonist
Cc1cc(C)c(C#N)c(SCCN2CCOCC2)n1	-	-	-	-	-31.2
N#Cc1c(F)cccc1N1CCN(Cc2ccc3c(c2)OCO3)CC1	-	-	-	.	-37.1
O=C(O)CCc1ccc(-c2ccccc2)n1CC(=O)Nc1cccc(C(F)(F)F)c1	-	-	-	-	-65.3
Cc1cc2c(OCC(O)CNC3CCCCC3)cccc2[nH]1 (stereo unspecified)	-	-	-	-	-
Cc1ccc2c(c1)N(C(=O)CCC(=O)N1CCN(c3ccccc3)CC1)CCO2	-	-	-	-	-49.9
O=C(NCCc1ccc(O)cc1)c1ccc(Cl)cc1	-	-	-	-	-32
O=C(NCCc1ccc(Cl)cc1)C1CCN(S(=O)(=O)c2ccc3[nH]ccc3c2)CC1	-	-	-	-	-
O=C(Nc1ccc(Br)cc1)c1cc([N+](=O)[O-])cc([N+](=O)[O-])c1	-	-	-	-	-37
CCCCNCC1CCCO1 (stereo unspecified)	-	-	-	-	-90.5
CN(C)c1ccc(C=C(c2nnnn2-c2ccccc2)c2nnnn2-c2ccccc2)cc1	61	-	-	-	-
COc1ccc(C(CCN2CCCC2)c2c(OC)cc(OC)c3c(-c4ccccc4)cc(=O)oc23)cc1 (stereo unspecified)	-	-	-	-	-
CCOc1ccc(C(=O)N/N=C(\c2ccccc2)c2ccccn2)cc1	-	-	-	-	-33.4
CN1CCN(CCOc2ccc(-c3ccccc3)cc2)CC1	-	-	-	-	-
COc1cccc(CNC(=O)CSc2nc3ccccc3nc2Cc2ccc(C)cc2)c1OC	-	32.8	-	-	-
CCOC(=O)CCn1nc(-c2ccc(C)cc2)c2ccccc2c1=O	-	-	-	-	-49!
CC(=O)c1ccc(Nc2ccc3cc(S(=O)(=O)N4CCCC4)ccc3n2)cc1	-	-	-	-	-
O=C(CN1CCCCCC1)Nc1ccc(Oc2ccccc2)cc1	67	-	-	-	-38
CCCCN(C)CCNC(=O)Cn1ncc2c3ccccc3n(CCC)c2c1=O	-	31	-	-	-
Cc1ccc(C(=O)NCC(c2ccco2)N2CCc3ccccc32)cc1C (stereo unspecified)	-	-	-	-	-
COc1ccc(-n2nc3c(c2NC(=O)C(C)Oc2ccccc2)CS(=O)(=O)C3)cc1 (stereo unspecified)	-	-	-	-	-
CCOc1ccc(NC(=O)Cn2c(=O)n(-c3ccccc3)c(=O)c3ccc(C(=O)NCc4ccc5c(c4)OCO5)cc32)cc1	-	-	-	-	-
CCOC(=O)CC(/C(C)=N\O)c1ccccc1 (stereo unspecified)	-	-	-	-	-74.9
Cc1ccccc1OCC(O)CNC1CCC(NCC(O)COc2ccccc2C)CC1 (stereo unspecified)	-	-	-	-	-
O=C(Nc1ccc(F)c(Cl)c1)C1CCN(S(=O)(=O)c2ccc3[nH]c(=O)ccc3c2)CC1	-	-	-	-	-
CCOC(=O)c1ccccc1NC(=O)Cn1c(=O)n(CCC(=O)NCc2ccccc2OC)c(=O)c2ccccc21	-	-	-	-	-
SMILES	D1 ag	TRHR PAM	TRHR agonist	D1 potentiator	D1 antagonist
Cc1ccccc1CC1C(=O)Nc2ccc(Br)cc21 (stereo unspecified)	48.2	-	-	31.7	-
COc1ccc(C2CCCN2C(=S)Nc2cccc(Cl)c2)cc1OC (stereo unspecified)	-	-	-	-	-
COc1ccc(C(=O)NCCc2csc(-c3ccc(Cl)cc3)n2)cc1	-	-	-	-	-
Cc1cc(C(=O)N/N=C/c2ccc(-c3cccc(Cl)c3)o2)n[nH]1	66.2	-	-	-	-
CCOc1ccc(OCC)c(S(=O)(=O)N2CCCCC2)c1	-	-	-	-	-
COc1ccc(C(=O)N2CCN(C3CCC(c4ccccc4)CC3)CC2)cc1OC (stereo unspecified)	-	-	-	-	-37

Screening data: PubChem BioAssay, National Center for Advancing Translational Sciences (NCATS)
